Out of some 220,000 compounds screened, about 970 (0.44%) were called active. The sample holds actives, similar compounds and a random draw of the others, so the mix is not that of the screen. Rule as the data show it: active = activation above about 27%; inactive = the rest.
The molecules below were run against Neuropeptide Y receptor type 2 (Homo sapiens) (UniProt P49146) (assay: human Y2 receptor positive modulation or activation – cell-based, primary screen (AID 1359;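 also: cells stimulated with NPY near EC25 plus isoproterenol at EC100; 0% = vehicle plus submaximal agonist and 100% = vehicle plus saturating agonist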)). Conditions: cells expressing NPY-Y2, potentiator/agonist read-out; at 3.6 µM; hits give high values.
Chain of Neuropeptide Y receptor type 2 (Homo sapiens) (P49146 whole entry, looked up): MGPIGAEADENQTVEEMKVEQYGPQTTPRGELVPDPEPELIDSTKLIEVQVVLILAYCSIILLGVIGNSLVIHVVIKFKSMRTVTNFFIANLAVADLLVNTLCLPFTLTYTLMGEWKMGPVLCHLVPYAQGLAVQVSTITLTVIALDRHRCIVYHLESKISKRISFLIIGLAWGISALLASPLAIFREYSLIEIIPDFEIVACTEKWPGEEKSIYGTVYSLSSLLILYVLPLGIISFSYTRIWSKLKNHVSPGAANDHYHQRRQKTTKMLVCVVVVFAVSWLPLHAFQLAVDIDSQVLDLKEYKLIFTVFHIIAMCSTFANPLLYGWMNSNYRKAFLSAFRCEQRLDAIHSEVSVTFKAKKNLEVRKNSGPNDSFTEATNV
`COc1cc([N+](=O)[O-])ccc1NC(=S)N1CCN(c2ccccn2)CC1` was tested, and the activation was -7.19% (inactive).
With `COc1ccc2[nH]c(=S)cc(C)c2c1` the activation was -28% (inactive).
In the case of `Cc1oc2cc([N+](=O)[O-])c(O)c([N+](=O)[O-])c2c1C(=O)c1ccc(Br)cc1`, the activation is reported as 8.73% (inactive).
`CC1CN(/C=C/C(=O)C(F)(F)F)CC(C)O1` (configuration not stated) was tested, and the activation was -5.05% (inactive).
`Cc1cc(C)c(NC(=O)c2oc3ccccc3c2COc2ccccc2)c(C)c1` was tested, and the activation was -12.9% (inactive).
`COc1ccc(Cc2n[nH]c(=S)n2NC(=O)Nc2ccc(C)cc2)cc1` was tested, and the activation was 7.41% (inactive).
For `O=C(NC1C2CC3CC(C2)CC1C3)c1ccc(N2CCNCC2)c([N+](=O)[O-])c1` (configuration not stated), the activation was 29.4% (inactive).
With `O=C(c1ccc(F)cc1)n1c(=S)nc2ccccn21` the activation was 3.79% (inactive).
In the case of `O=C1CCCC(O)=C1N=Nc1ccc(S(=O)(=O)N2CCOCC2)cc1`, the activation is reported as 4.38% (inactive).
With `O=S(=O)([N-]c1nc2ccccc2nc1-[n+]1ccc(Cc2ccccc2)cc1)c1ccc(Br)s1` the activation was -4% (inactive).
For `O=C(Nc1ccc(Cl)cn1)c1ccc2c(c1)OCCO2`, the activation was -8.32% (inactive).
In the case of `Cc1ccccc1Nc1c(-c2ccccc2)nc2ncccn12`, the activation is reported as 22.6% (inactive).
In the case of `Cn1c(=O)c(Sc2ccc(Cl)cc2)c(O)c2ccccc21`, the activation is reported as -8.34% (inactive).
In the case of `CCOC(=O)N1CCN(C(=O)Cn2cnc3ccccc3c2=O)CC1`, the activation is reported as 2.69% (inactive).
For `NC(=O)C1(N2CCCCC2)CCN(C(=O)c2ccc(C#Cc3ccccc3)o2)CC1`, the activation was 66.2% (active).
`Cc1coc2c(O)cc3c(c12)OC1(N2CCCCC2)C(=O)NCCCC31` (configuration not stated) was tested, and the activation was 93% (active).
With `Nc1c(-c2cccc(Cl)c2)cnn1-c1cccc([N+](=O)[O-])c1` the activation was 43.3% (active).
In the case of `Cc1cccc(C)c1NC(=O)C1(C)c2cccc[n+]2CC(=O)N1Cc1cccs1` (configuration not stated), the activation is reported as -2.7% (inactive).
With `CC(=O)c1c(C)[nH]c(=S)c(C#N)c1-c1ccc(F)cc1` the activation was -13.5% (inactive).
For `COc1ccc2nc(Nc3nc4ccc(NC(C)=O)cc4s3)sc2c1`, the activation was -3.69% (inactive).
`Cc1cccn2c(CN(C)C3CCCc4ccccc43)c(C(=O)N3CCOCC3)nc12` (configuration not stated) was tested, and the activation was -13.5% (inactive).
For `COc1ccc(C(=O)C2CCCN(Cc3ccc4nonc4c3)C2)c(C)c1` (configuration not stated), the activation was -20.8% (inactive).
`CCOC(=O)Cc1cc(=O)[nH]c(/N=C(\N)Nc2ccc(OC)cc2)n1` was tested, and the activation was -5.89% (inactive).
For `CC(Nc1ccccc1)c1cccnc1` (configuration not stated), the activation was 40.2% (active).
With `Cc1nc2ccccc2c(C)c1C(=O)c1ccc(F)cc1` the activation was -11.5% (inactive).
For `Cc1nn(-c2ccccc2)c(C)c1/C=C/C(=O)OC(C)C(N)=O` (configuration not stated), the activation was -0.33% (inactive).
For `COc1ccc(CN2CCN(Cc3cn(C)nc3-c3ccccc3)CC2CCO)c(C)c1C` (configuration not stated), the activation was -18% (inactive).
In the case of `CCOC(=O)c1c(C)nn(-c2ncccc2NC(=O)CCC(=O)O)c1C`, the activation is reported as 2.97% (inactive).
In the case of `COC(=O)c1ccc(NC(=O)c2ccccc2NS(=O)(=O)c2ccccc2)cc1`, the activation is reported as 34.4% (active).
With `COc1ccc2c(-c3ccccc3)cc(SCC(=O)N(C)C3CCS(=O)(=O)C3)nc2c1` (configuration not stated) the activation was 6.98% (inactive).
`Cc1cccc(-c2nc3c(c(SCC(=O)N4CCOCC4)n2)CCCC3)c1` was tested, and the activation was -7.06% (inactive).
In the case of `CN(CCO)Cc1csc2ccc(Br)cc12`, the activation is reported as -20.4% (inactive).
For `CC(=O)OC(C(=O)NCCc1ccccc1)c1cccnc1` (configuration not stated), the activation was -16.8% (inactive).
In the case of `CSc1nnc(SCc2nc3sc(C(=O)O)c(C)c3c(=O)[nH]2)s1`, the activation is reported as 1.67% (inactive).
For `CC(O)CNCCOc1cccc(Oc2ccccc2)c1` (configuration not stated), the activation was -22.6% (inactive).
With `O=C(Cn1nnc(N2CCCCC2)n1)c1ccc(Cl)c(Cl)c1` the activation was 19% (inactive).
For `Cc1ccc(NC(=O)CC(=O)Nc2ccc(C)cc2)cc1`, the activation was -4.26% (inactive).
`O=c1c2c3c(sc2n(CCN2CCCC2)c(=O)n1Cc1ccccc1)CCCCC3` was tested, and the activation was -17.9% (inactive).
`CCOC(=O)/C(=C\c1ccc([N+](=O)[O-])cc1)C(=O)c1cc(C(C)=O)c(Nc2ccccc2)s1` was tested, and the activation was -2.39% (inactive).
For `CSCC(=O)N1CCCC(C(=O)c2cc(F)ccc2F)C1` (configuration not stated), the activation was 0.81% (inactive).
`CN(Cc1ccccc1)C(=O)CCNC(=O)Cn1cnc2ccccc2c1=O` was tested, and the activation was 54.9% (active).
With `NC(=O)C1(N2CCCCC2)CCN(C(=S)Nc2ccc(Cl)cc2)CC1` the activation was 4.89% (inactive).
For `COc1ccc(/C(C)=N/Nc2cc(C(F)(F)F)ccc2Cl)c(OC)c1`, the activation was -10.5% (inactive).
`CN(C)CCNC(CC(=O)Nc1ccc(Cl)c(Cl)c1)C(=O)O` (configuration not stated) was tested, and the activation was 4.29% (inactive).
`CCC(=O)c1ccc(N2CCN(C(=O)c3cc([N+](=O)[O-])ccc3F)CC2)c(F)c1` was tested, and the activation was -2.53% (inactive).
For `C1CC1Cc1noc(CN2CCN(CC3CC3)CC2)n1`, the activation was -4.58% (inactive).
`COc1ccc(C(=O)NC2(C(F)(F)F)NC(=O)N(CCCc3ccccc3)C2=O)c(OC)c1OC` (configuration not stated) was tested, and the activation was -6.73% (inactive).
`COc1ccc(OCc2cn3c(C)cc(C)nc3n2)cc1` was tested, and the activation was 1.94% (inactive).
In the case of `O=C(c1ccc2c(c1)OCO2)N1CCOCC1`, the activation is reported as 7.94% (inactive).
`Cc1c(S(=O)(=O)NCc2ccccc2)c(=O)n(C)c(=O)n1C` was tested, and the activation was -20.2% (inactive).
`OC(c1ccccc1)c1nccn1Cc1ccccc1` (configuration not stated) was tested, and the activation was 3.61% (inactive).
With `O=C(NCC(O)c1ccc([N+](=O)[O-])cc1)C1CCCCC1` (configuration not stated) the activation was -6.08% (inactive).
For `CC1(C)CC(=O)C(N=Nc2c(F)cccc2F)=C(O)C1`, the activation was 19.3% (inactive).
In the case of `CC1CCc2sc(C(=O)N/N=C/C3CCCCC3)cc2C1` (configuration not stated), the activation is reported as 4.14% (inactive).
`COc1ccc(C)cc1NC(=O)Nc1ccccc1SC` was tested, and the activation was -22.3% (inactive).
For `Cc1cc(C(=O)N/N=C/c2ccc(O)c([N+](=O)[O-])c2)c(C)n1-c1ccc(F)cc1`, the activation was 3.14% (inactive).
For `Cc1ccc(CCNC(=O)C2CCN(S(=O)(=O)N3CCCC3)CC2)cc1`, the activation was 104% (active).
In the case of `COc1cc(NC(=O)c2ccccc2NS(=O)(=O)c2ccc(Cl)s2)cc(OC)c1`, the activation is reported as 44% (active).
`O=C1NC(c2ccc(-c3ccccc3[N+](=O)[O-])o2)C(C(=O)c2ccc(Cl)cc2)C(O)(C(F)(F)F)N1` (configuration not stated) was tested, and the activation was 37.4% (active).
For `C#CCOCCOCCOCCNc1nc(N2CCN(C(=O)[C@H](Cc3ccc(O)cc3)n3cc(C(N)CC(C)C)nn3)CC2)nc(N2CCN(C(=O)[C@H](CCC(=O)O)n3cc(C(N)[C@H](C)CC)nn3)CC2)n1` (some centres not stated), the activation was -9.15% (inactive).
For `CCSc1nnc(NC(=O)c2ccc(C)cc2)s1`, the activation was 31.6% (active).
With `CC(C)COP(=O)(c1ccc(N(C)C)cc1)C(Nc1ccccc1)c1cccnc1` (configuration not stated) the activation was 4.54% (inactive).
